Results on five compounds are retold here after PubChem BioAssay.

Calls of active or inactive are those of the source.

The nature of experiment [1]: binders of probe aFSTL3 on microarray, primary screen, stem cell growth factor project, biochemical, small-molecule microarray, fluorescence 635/667 (AID 1064).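 Also: measures binding of the biotinylated anti-FSTL3 antibody to printed compounds.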 Particulars: higher = more signal.
Experiment [2] is described as follows: binders from COS7 lysate, DM2A8 probe, primary screen, torsin A project, cell lysate, small-molecule microarray, fluorescence 635/667 (AID 1065). To be noted: higher = more signal, COS7 lysate expressing mutant human TOR1A.
A short description of experiment [3]: binders of probe aFGF2 on microarray, primary screen, stem cell growth factor project, biochemical, small-molecule microarray, fluorescence 635/667 (AID 1067).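 Also: measures binding of biotinylated aFGF2 protein to printed compounds on slides; z-score merges feature fluorescence and signal-to-noise across triplicate slides.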 Particulars: higher = more signal.
The nature of experiment [4]: binders of probe aFGF10 on microarray, primary screen, stem cell growth factor project, biochemical, small-molecule microarray, fluorescence 635/667 (AID 1071).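 Also: score merges 667 nm spot intensity and signal to noise from triplicate slides.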 To be noted: higher = more signal.
Experiment [5] deals with Neurogenic locus notch homolog protein 2 (Homo sapiens) (UniProt Q04721). As to the kind of experiment: Notch2 binders on small-molecule microarrays, primary screen, biochemical, small-molecule microarray, 635 nm fluorescence, stem cell growth factors (AID 1073). Particulars: Notch2 binding, higher = more signal.
Experiment [6] has as its target Pro-neuregulin-1, membrane-bound isoform (Homo sapiens) (UniProt Q02297). As to the kind of experiment: NRG1 binders on small-molecule microarrays, primary screen, psychiatric disease protein project, biochemical, small-molecule microarray, fluorescence 635/667 (AID 1075).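 Also: score combines 667 nm spot fluorescence with signal to noise.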 To be noted: NRG1 binding, 635 nm fluorescence, higher = more signal.
For experiment [7], the system named is Neuregulin-1 EGF-like domain. As to the kind of experiment: binders of neuregulin-1 EGF-like domain, primary screen, biochemical, small-molecule microarray, 635 nm fluorescence (AID 1081).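 Also: binding of the protein to compounds printed on small-molecule microarray slides.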 To be noted: small-molecule microarray binding, higher = more signal.
A short description of experiment [8]: FRG1 promoter luciferase signal modulators, primary screen, FRG1 inhibition for FSHD, cell-based, C2C12 myotubes, firefly/Renilla luciferase, luminescence (AID 1084). Particulars: higher = more signal, called active from +8 up or from −8 down.
Experiment [9] is described as follows: binders of probe aFST on microarray, primary screen, stem cell growth factor project, biochemical, small-molecule microarray, fluorescence 635/667 (AID 1086).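 Also: score merges 667 nm fluorescence with signal-to-noise of each printed compound spot.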 Particulars: higher = more signal.
Experiment [10] can be described thus: binders of probe aHhip on microarray, primary screen, stem cell growth factor project, biochemical, small-molecule microarray, fluorescence 635/667 (AID 1087).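 Also: score merges spot fluorescence at 667nm with spot signal to noise ratio.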 Particulars: higher = more signal.
Experiment [11] concerns PRMT1 (protein arginine N-methyltransferase 1). Description: PRMT1 binders on small-molecule microarrays, primary screen, biochemical, small-molecule microarray, 635 nm fluorescence (AID 1088).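 Also: binding of Prmt1 protein to compounds spotted on small-molecule microarray slides.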 Particulars: small-molecule microarray binding, higher = more signal.
The nature of experiment [12]: yeast growth modulation, basal conditions, primary screen, YJM789 clinical isolate, OD600, 24 h (AID 1089).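 Also: growth of clinical yeast isolate S. cerevisiae YJM 789 seeded 1000 cells per well; test concentration not given here.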 Particulars: S. cerevisiae YJM789 growth, higher = more signal, called active from +8 up or from −8 down.
The nature of experiment [13]: fission yeast growth modulation, primary screen, strain 972, OD600, 24 h, no modulator (AID 1090).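 Also: basal condition with compound alone and no growth modifier present; test concentration not given here.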 To be noted: S. pombe 972 growth, higher = more signal, called active from +8 up or from −8 down.
Experiment [14] can be described thus: S. cerevisiae growth modulation with rapamycin, primary screen, strain BY4716, OD600, 96 h (AID 1091). Also: test concentration not given here. Particulars: higher = more signal, called active from +8 up or from −8 down.
Experiment [15] deals with Torsin-1A-interacting protein 2 (Homo sapiens) (UniProt Q8NFQ8). Description: LULL1 binders on small-molecule microarray, primary screen, cell lysate, human LULL1 lysate, 635/667 nm fluorescence (AID 1092).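 Also: score merges per-feature 667 nm fluorescence with signal-to-noise.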 To be noted: hLULL1 lysate binding, 635 nm fluorescence, higher = more signal.
Experiment [16] can be described thus: E. coli growth modulation, two-sided OD650, primary screen, E. coli filamentation project, strain DRC41, 24 h (AID 1093).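 Also: MC1000 strain lacking acrAB efflux and sulA so SOS filamentation is blocked; test concentration not given here.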 To be noted: OD650, 24 h, higher = more signal, called active from +8 up or from −8 down.
Experiment [17] is described as follows: small-molecule microarray binders of probe aLefty2, primary screen, biochemical, biotinylated probe, 635/667 nm fluorescence (AID 1094).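 Also: score merges spot fluorescence near 667 nm with spot signal-to-noise ratio.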 Particulars: higher = more signal.
The subject of experiment [18] is Noggin (protein binding on small-molecule microarray). As to the kind of experiment: Noggin binders on small-molecule microarray, primary screen, biochemical, 635/667 nm fluorescence (AID 1095).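 Also: score merges 667 nm feature fluorescence with signal to noise over triplicate slides.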 To be noted: 635 nm fluorescence, higher = more signal.
The target in experiment [19] is Neurogenic locus notch homolog protein 3 (Homo sapiens) (UniProt Q9UM47). Description: NOTCH3 binders on small-molecule microarray, primary screen, biochemical, 635/667 nm fluorescence (AID 1096). To be noted: NOTCH3 binding, 635 nm fluorescence, higher = more signal.
Experiment [20] is described as follows: small-molecule microarray binders of probe aEGFR, primary screen, biochemical, biotinylated probe, 635/667 nm fluorescence (AID 1097).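 Also: probe is a biotinylated anti-EGFR antibody binding compounds printed on slides; score combines fluorescence near 667 nm and signal to noise of each spot.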 Particulars: higher = more signal.

Chain of Torsin-1A-interacting protein 2 (Homo sapiens) (Q8NFQ8 whole entry, looked up): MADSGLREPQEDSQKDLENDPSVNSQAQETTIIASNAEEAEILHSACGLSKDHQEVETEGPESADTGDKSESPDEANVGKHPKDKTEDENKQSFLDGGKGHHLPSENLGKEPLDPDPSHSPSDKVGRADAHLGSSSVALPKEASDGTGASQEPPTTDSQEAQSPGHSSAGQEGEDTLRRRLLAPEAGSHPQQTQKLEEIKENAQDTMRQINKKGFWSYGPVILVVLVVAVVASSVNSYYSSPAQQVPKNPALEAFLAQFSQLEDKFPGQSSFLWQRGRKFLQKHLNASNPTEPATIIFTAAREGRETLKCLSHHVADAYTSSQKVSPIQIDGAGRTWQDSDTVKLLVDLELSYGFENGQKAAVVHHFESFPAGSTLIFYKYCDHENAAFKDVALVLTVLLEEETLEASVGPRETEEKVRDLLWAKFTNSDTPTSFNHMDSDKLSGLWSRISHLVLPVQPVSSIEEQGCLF
Chain of Neurogenic locus notch homolog protein 2 (Homo sapiens) (Q04721 whole entry, looked up, canonical isoform): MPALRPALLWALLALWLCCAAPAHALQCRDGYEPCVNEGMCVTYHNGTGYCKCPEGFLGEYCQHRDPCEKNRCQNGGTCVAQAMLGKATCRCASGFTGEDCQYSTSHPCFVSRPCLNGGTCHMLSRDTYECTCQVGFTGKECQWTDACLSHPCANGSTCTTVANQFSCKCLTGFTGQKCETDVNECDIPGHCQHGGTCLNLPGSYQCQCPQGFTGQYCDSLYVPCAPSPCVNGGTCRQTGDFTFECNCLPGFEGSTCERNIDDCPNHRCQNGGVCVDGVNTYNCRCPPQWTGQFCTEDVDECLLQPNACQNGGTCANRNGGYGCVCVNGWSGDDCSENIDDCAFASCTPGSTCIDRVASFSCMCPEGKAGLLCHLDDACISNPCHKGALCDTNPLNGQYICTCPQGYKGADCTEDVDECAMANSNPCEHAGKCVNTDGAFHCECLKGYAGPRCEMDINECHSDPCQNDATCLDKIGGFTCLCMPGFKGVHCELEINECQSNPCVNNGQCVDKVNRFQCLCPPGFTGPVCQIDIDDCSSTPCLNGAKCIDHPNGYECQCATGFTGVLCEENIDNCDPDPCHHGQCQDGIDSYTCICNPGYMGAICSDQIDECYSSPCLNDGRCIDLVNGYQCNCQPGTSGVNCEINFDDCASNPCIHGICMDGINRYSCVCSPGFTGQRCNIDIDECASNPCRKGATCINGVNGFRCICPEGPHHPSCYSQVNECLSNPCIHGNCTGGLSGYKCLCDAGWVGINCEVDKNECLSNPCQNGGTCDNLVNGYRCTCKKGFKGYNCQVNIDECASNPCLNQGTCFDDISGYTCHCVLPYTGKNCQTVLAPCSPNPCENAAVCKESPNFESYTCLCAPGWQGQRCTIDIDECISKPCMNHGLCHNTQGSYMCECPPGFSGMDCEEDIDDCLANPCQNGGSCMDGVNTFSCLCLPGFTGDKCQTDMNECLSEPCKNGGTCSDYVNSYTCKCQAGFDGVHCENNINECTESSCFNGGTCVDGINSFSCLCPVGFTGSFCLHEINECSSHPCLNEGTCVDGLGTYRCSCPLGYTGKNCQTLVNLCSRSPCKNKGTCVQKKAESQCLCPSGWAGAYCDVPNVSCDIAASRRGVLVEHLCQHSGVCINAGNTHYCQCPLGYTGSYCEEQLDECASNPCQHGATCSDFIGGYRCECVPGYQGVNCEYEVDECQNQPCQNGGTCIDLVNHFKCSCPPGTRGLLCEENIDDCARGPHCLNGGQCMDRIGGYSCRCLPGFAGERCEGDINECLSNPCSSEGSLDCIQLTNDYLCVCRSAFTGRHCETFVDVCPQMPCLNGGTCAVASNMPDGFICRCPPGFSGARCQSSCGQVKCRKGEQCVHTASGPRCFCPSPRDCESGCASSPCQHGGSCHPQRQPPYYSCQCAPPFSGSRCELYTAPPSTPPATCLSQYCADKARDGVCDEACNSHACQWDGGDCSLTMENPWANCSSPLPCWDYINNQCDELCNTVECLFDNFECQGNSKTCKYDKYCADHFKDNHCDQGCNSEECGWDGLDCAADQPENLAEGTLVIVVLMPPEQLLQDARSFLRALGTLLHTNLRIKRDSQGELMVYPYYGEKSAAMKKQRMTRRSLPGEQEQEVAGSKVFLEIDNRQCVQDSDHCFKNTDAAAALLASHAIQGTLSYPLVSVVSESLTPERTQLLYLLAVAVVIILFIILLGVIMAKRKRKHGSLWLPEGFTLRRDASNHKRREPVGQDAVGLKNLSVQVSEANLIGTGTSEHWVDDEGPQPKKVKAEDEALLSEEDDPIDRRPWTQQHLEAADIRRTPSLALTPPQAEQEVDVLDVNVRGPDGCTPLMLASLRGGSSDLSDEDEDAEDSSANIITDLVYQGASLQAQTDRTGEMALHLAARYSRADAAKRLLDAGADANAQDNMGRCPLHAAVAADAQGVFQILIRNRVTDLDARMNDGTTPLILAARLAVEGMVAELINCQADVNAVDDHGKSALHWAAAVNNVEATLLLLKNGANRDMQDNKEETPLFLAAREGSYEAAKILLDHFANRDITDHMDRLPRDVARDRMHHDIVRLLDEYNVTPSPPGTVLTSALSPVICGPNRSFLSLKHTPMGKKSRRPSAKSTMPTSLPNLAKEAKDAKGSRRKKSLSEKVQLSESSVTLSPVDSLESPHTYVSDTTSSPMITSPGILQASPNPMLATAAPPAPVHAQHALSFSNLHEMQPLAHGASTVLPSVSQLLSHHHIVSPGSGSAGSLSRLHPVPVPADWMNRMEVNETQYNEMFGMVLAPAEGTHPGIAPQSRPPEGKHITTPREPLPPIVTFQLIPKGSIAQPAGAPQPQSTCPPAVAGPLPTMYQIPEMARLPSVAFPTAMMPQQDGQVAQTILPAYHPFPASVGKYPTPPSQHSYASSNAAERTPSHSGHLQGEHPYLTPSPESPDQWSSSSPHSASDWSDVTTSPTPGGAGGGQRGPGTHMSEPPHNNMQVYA
Chain of Pro-neuregulin-1, membrane-bound isoform (Homo sapiens) (Q02297 whole entry, looked up, the tested form may be a part, canonical isoform): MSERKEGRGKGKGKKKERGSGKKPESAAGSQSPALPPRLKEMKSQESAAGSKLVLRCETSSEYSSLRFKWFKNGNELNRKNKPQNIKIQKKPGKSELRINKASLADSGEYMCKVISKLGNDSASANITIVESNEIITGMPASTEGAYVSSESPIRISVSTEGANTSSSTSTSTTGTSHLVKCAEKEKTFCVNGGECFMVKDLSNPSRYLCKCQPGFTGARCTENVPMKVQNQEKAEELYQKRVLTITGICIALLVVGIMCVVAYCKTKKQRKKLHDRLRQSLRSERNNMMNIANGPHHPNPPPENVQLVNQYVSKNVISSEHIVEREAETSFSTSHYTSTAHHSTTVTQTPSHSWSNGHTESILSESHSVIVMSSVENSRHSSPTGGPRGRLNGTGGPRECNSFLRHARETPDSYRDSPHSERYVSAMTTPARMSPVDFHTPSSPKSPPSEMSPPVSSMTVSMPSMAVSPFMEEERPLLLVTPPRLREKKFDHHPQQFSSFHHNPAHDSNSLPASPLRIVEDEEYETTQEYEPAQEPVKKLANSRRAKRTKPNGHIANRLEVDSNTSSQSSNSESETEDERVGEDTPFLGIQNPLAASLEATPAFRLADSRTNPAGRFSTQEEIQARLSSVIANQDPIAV

As to `COCCOC(=O)N1C(=O)[C@@]2(c3cc(C#Cc4ccc(OC)cc4)ccc31)[C@H](c1ccccc1OCCO)N1[C@H](c3ccccc3)[C@H](c3ccccc3)OC(=O)[C@H]1[C@@H]2C(=O)NC[C@H](O)c1ccccc1`, the composite z-score in [1] was -0.532; in experiment [2], 0.579; in [3] it was -0.0744; in experiment [4] it was 0.514; in [5], 1.09; in [6], 1.12. Further, the composite z-score in experiment [7] was 1.3; in experiment [9], 0.499; in experiment [10], -0.0346; in experiment [11], 1.53; in [15] it was 2.86; in experiment [17] it was -0.0304. In addition, the results for the composite z-score in experiment [18], in [19] and in experiment [20] were 1.17, 1.04 and -0.0267, respectively. For the same compound, the z-score in [8] is 0.19 (inactive); in experiment [12] it was 2.89 (inactive); in experiment [13], 2.09 (inactive); in experiment [14] it was 7.27 (inactive); in experiment [16], -0.0186 (inactive).
`CCC[C@@H]1C[C@@]1(CCC)[C@@H](NS(=O)(=O)c1cccc2cccnc12)c1ccc(Cl)cc1`: the composite z-score in [1] is 0.561; in [2], -0.754; in experiment [3], 0.0367; in [4], 0.0835; in experiment [5], 0.763; in experiment [6], 0.858. Besides, the composite z-score is 0.917 in experiment [7]; 0.855 in experiment [9]; -0.0729 in [10]; 0.0685 in experiment [11]; 2.66 in experiment [15]; 0.0763 in experiment [17]. In addition, the results for the composite z-score in experiment [18], in experiment [19] and in experiment [20] were -1.22, 0.296 and -0.136, respectively. Moreover, the z-score in [8] is -3.58 (inactive); in experiment [12], 0.788 (inactive); in experiment [13], 1.01 (inactive); in experiment [14], 0.478 (inactive); in experiment [16], -1.01 (inactive).
As for `CC(C)C(=C=CC[C@@H](O)c1ccc(OCCO)cc1)C[C@@H](O)c1ccccn1`, the composite z-score was -0.149 in [1]; 0.651 in experiment [2]; 0.0297 in [3]; 1.19 in experiment [4]; 0.344 in [5]; -0.272 in experiment [6]. The composite z-score is 0.826 in experiment [7]; -0.0267 in [9]; -0.166 in experiment [10]; 1.19 in experiment [11]; -0.27 in experiment [15]; -0.235 in [17]. Besides, the composite z-score in experiment [18] was 1.08; in [19], 0.813; in experiment [20], -0.133. In addition, the z-score in [8] is 0.463 (inactive); in experiment [12], -1 (inactive); in experiment [13], -0.141 (inactive); in experiment [14], -0.347 (inactive); in experiment [16], -0.162 (inactive).
`C=C(CCCC)/C(=C/C[C@H](OC(C)=O)c1ccccc1OCCO)c1cc(C(=O)OC)ccc1OC`: the composite z-score was -0.198 in experiment [1]; -0.268 in [2]; -0.134 in experiment [3]; 0.339 in [4]; -0.264 in experiment [5]; -0.35 in [6]. In addition, the composite z-score in experiment [7] is 0.48; in experiment [9], -0.201; in experiment [10], -0.134; in [11], -0.0836; in [15], 0.405; in experiment [17], -0.171. Besides, the results for the composite z-score in [18], in experiment [19] and in experiment [20] were -0.035, 0.212 and -0.126, respectively. In addition, the z-score in experiment [8] is -0.214 (inactive); in experiment [12], 0.556 (inactive); in [13], -0.886 (inactive); in experiment [14] it was -0.24 (inactive); in [16], 1.18 (inactive).
Take `COc1ccc([Si](C)(C)[C@@H]2[C@@H](CCO)O[C@]3(C(=O)N(Cc4ccc(N(C=O)c5ccccc5)cc4)c4ccccc43)[C@H]2C)cc1`: the composite z-score in [1] was 0.235; in experiment [2], 0.0422; in [3] it was -0.0332; in experiment [4], 0.255; in experiment [5] it was 0.719; in experiment [6], 0.508. Further, the composite z-score in [7] is 0.565; in [9], 0.643; in [10] it was -0.0994; in [11] it was 0.883; in experiment [15], 0.758; in [17], 0.122. Besides, the composite z-score in experiment [18] was 0.445; in experiment [19], 0.332; in experiment [20] it was -0.0466. The z-score was -3.73 (inactive) in experiment [8]; 1.47 (inactive) in experiment [12]; 0.552 (inactive) in [13]; 25.3 (active) in [14]; 0.0689 (inactive) in experiment [16].
